# Shown are actives, neighbours in structure and some others; about 8.1% of the full set was active somewhere.
# ELG1 DNA repair: qHTS screen for small molecules that inhibit ELG1-dependent DNA repair in human embryonic kidney (HEK293T) cells expressing luciferase-tagged ELG1; HEK293T ELG1-luciferase reporter, luminescence, 16 h; DNA damage induced by 5-fluorouridine; 330,000 tested, 2.3% active; AID 504467, 2011; Potency, µM (highest dose often 46.1 µM), without a hit: top-dose activity change, negative = inhibition, usual class: inhibitors; note: % is set by controls: 0 for no effect and ±100 for the full control effect; nearly all actives have a fitted effect of over 55% in size
#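 5-Fluorouridine DNA damage + compound/DMSO, 2,000 cells/well, 16 h, 37 °C/5% CO2. ONE-Glo, 30 min RT, luminescence. Readout = decrease in reporter signal.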
# KB-V1 cytotox: qHTS assay for MDR1-selective chemotherapeutics: Primary screen using the drug-selected MDR subline cells KB-V1; KB-V1 MDR cells viability, CellTiter-Glo, 72 h; Potency, µM (titrated, usually from 46.1 µM), usual class: cytotoxic; 400,000 tested, 3.4% active; AID 1347076, 2019; note: % is set by controls: 0 for no effect and ±100 for the full control effect; nearly all actives have a fitted effect of over 60% in size
#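 In this primary screen, KB-V1 cells overexpressing P-gp are incubated with library compounds (lowest to highest concentration) for 72 h at 37 degrees C before a luminescent ATP viability read.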
# KB-3-1 cytotox: qHTS assay for MDR1-selective chemotherapeutics: Primary screen using the parental adenocarcinoma cell KB-3-1. KB-3-1 viability, CellTiter-Glo ATP luminescence, 72 h. Potency, µM (titrated, usually from 46.1 µM), usual class: cytotoxic. 400,000 tested, 1.4% active; note: % is set by controls: 0 for no effect and ±100 for the full control effect; nearly all actives have a fitted effect of over 60% in size
#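 Multi-concentration cytotoxicity screen in KB-3-1 cells grown in DMEM lacking phenol red with 10% FBS. After 72 h at 37 °C with compound, ATP-dependent luminescence was recorded.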
# SW480 rereplic: A quantitative high throughput screen for small molecules that induce DNA re-replication in SW480 colon adenocarcinoma cells; SW480 DNA re-replication, Hoechst DNA content imaging, 48 h; Potency, µM (highest dose often 46.1 µM), inactives show at the highest dose re-replication activation, most hits filed as activators; 340,000 tested, 1.8% active; AID 624297, 2012; note: % of control where 0% means no effect; nearly all actives have a fitted effect of over 55% in size
#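 Cells (250 per well) received 23 nL compound or DMSO by pin tool and were kept 48 hr at 37 C, 5% CO2. Nuclei were then stained with Hoechst for 40 min and scanned for DNA content.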
# MCF10A rereplic: A quantitative high throughput screen for small molecules that induce DNA re-replication in MCF 10a normal breast cells. MCF 10A DNA re-replication, Hoechst nuclear intensity, 48 h. Potency, µM (doses to about 46.1 µM), for the others: at the highest dose activity, positive = re-replication, most hits filed as activators. 350,000 tested, 2.9% active. AID 624296, 2012; note: % of control where 0% means no effect; nearly all actives have a fitted effect of over 50% in size
# Starred values were filed as active, the others as inactive; i = inactive; u = inconclusive; x = no result given. Calls come from the whole dose curve; as a rule, active = well fitted curve in the direction sought with a large enough effect; inconclusive = small, poorly fitted or top-dose-only effect, or another doubt; inactive = no such curve, though single readings can be large; an effect the other way counts as inactive or inconclusive. Potency is the fitted concentration of half-maximal effect.
SMILES,ELG1 DNA repair,KB-V1 cytotox,KB-3-1 cytotox,SW480 rereplic,MCF10A rereplic
COc1ccc(S(=O)(=O)NCc2ccc(C(=O)NCCCN3CC(C)CC(C)C3)cc2)cc1 (stereo not given),16.8%,i,i,-0.8%,-3.1%
CC(C(=O)NCc1ccccc1)n1c(-c2ccc3c(c2)CCO3)nc2ccccc21 (stereo not given),x,u,i,x,x
N#Cc1c(C(F)(F)F)cc(-c2ccccc2Cl)[nH]c1=O,-0.9%,u,u,6.8%,14.6µM*
CCOc1ccccc1OCCCC(=O)N1CCN(S(=O)(=O)c2cccc(F)c2)CC1,-20.0%,6.51µM*,i,0.9%,13.4%
CCc1ccccc1NC(=O)c1nnn(-c2ccc(F)cc2)c1C,x,i,i,x,x
CCOc1ccc(OCC)c(NC(=O)CCn2c(=O)oc3ccccc32)c1,-3.4%,8.2µM*,i,-0.5%,-2.7%
O=C(Cc1ccccc1[N+](=O)[O-])Nc1nccs1,-8.1%,i,i,2.91µM*,1.6%
COc1cccc(CNC(=O)Cn2c(=O)ccc3cc(S(=O)(=O)N4CCC(C)CC4)ccc32)c1,x,i,i,x,x
CCOC(=O)CN1N=C(/C=C/c2ccc(C(C)C)cc2)CCC1=O,u,2.31µM*,7.31µM*,-5.4%,2.0%
O=C(N/N=C/c1cc(Br)cc([N+](=O)[O-])c1O)c1ccc(NC(=O)c2ccc(F)cc2)cc1,13µM*,i,i,u,6.0%
Cc1ccc(NC(=O)CCC(=O)N/N=C/c2ccc(O)cc2O)cc1,18.3µM*,i,i,u,u
Cc1noc(C)c1NC(=O)Nc1ccc2c(c1)C(=O)N([C@H](C)CO)C[C@H](C)[C@@H](CN(C)S(=O)(=O)c1ccccc1)O2,u,i,i,-5.2%,2.0%
O=C(/C=C/c1ccco1)Nc1ccc(-c2nc3ccccc3[nH]2)cc1,u,i,u,u,2.59µM*
O=C(O)c1ccc2c(c1)C(=O)N(c1cccc3ccccc13)C2=O,-9.9%,u,i,-12.6%,0.2%
O=C(Nc1cccc2ccccc12)OCc1ccccc1,x,i,i,u,0.9%
CC(=O)/C=C/c1ccccc1Oc1c(F)c(F)nc(F)c1F,u,i,u,18.4µM*,23.1µM*
N#C/C(=C\c1ccncc1)c1nc2ccccc2o1,u,i,i,-42.7%,14.6µM*
COc1ccc(CCNC(=O)c2cc3c(=O)oc4ccc(C)cc4c3s2)cc1OC,x,i,u,x,x
O=C(COC(=O)/C=C/c1cn(-c2ccccc2)nc1-c1ccc2c(c1)OCCO2)NC1CCS(=O)(=O)C1 (stereo not given),18.3µM*,i,i,-9.6%,1.0%
O=c1cc(CSc2ccccc2)[nH]c2ccccc12,11.6µM*,i,i,-11.3%,-3.3%
CCCNC(=O)c1cccc(S(=O)(=O)N2CC3(C)CC2CC(C)(C)C3)c1 (stereo not given),-0.1%,2.06µM*,i,1.1%,5.7%
Cc1ccccc1OCCC(=O)OCC(=O)N(C)c1c(N)n(Cc2ccccc2)c(=O)[nH]c1=O,13.1%,i,i,-8.4%,-3.0%
NS(=O)(=O)c1ccc(N/N=C/c2cn(-c3ccccc3)nc2-c2ccccc2)c([N+](=O)[O-])c1,10.9%,u,u,-33.1%,22.7%
O=C(O)c1ccc(N=NNc2cccc([N+](=O)[O-])c2)cc1,u,i,i,-8.7%,-0.3%
COc1ccccc1-c1c(C)nn2c(N3CCN(c4ccc(Cl)cc4)CC3)cc(C)nc12,x,i,i,x,x
SMILES,ELG1 DNA repair,KB-V1 cytotox,KB-3-1 cytotox,SW480 rereplic,MCF10A rereplic
CCOCC(O)COc1ccc(NC(=O)CC[S+](C)C)cc1 (stereo not given),x,x,x,-0.8%,8.6%
COc1ccc(OC)c(S(=O)(=O)Nc2ccc(-c3ccc4nncn4n3)cc2)c1,-14.7%,i,18.4µM*,7.7%,u
Cc1cccc(Nc2nnc(SCc3cc(=O)n4cc(C)ccc4n3)s2)c1,u,i,i,22.5%,-0.9%
Cc1ccc(OCCn2c(=S)[nH]c3ccccc32)c(C(C)C)c1,u,i,14.6µM*,4.5%,u
CN(C)S(=O)(=O)N(CC(=O)Nc1ccc2ccccc2c1)c1ccccc1,23.1µM*,i,i,-0.2%,0.1%
Cc1ccc([C@@H]2CC(=O)[C@@H]3CN(S(=O)(=O)c4ccccc4C)[C@H](c4ccc(Cl)cc4)C[C@@H]3N2S(=O)(=O)c2ccc(C)cc2)cc1,x,u,3.66µM*,x,x
COc1c(Br)cc([N+](=O)[O-])c(OC)c1C(=O)NC(=O)Nc1cc(Cl)cc(Cl)c1,u,6.51µM*,u,23.9%,u
Cc1ccc(C(=O)N/C(=C/c2ccc(-c3cc(C(F)(F)F)ccc3Cl)o2)C(=O)NCc2cccnc2)cc1,-13.7%,9.2µM*,u,1.4%,8.2%
O=C(Nc1ccc(F)cc1)c1cc(S(=O)(=O)N2CCOCC2)cs1,-18.1%,i,i,u,-0.5%
CCc1noc(C)c1C(=O)OC(C)C(=O)c1c(C)[nH]c2ccccc12 (stereo not given),1.5%,u,i,-5.6%,-0.8%
CN1CCc2cccc3c2[C@@H]1Cc1ccc(O)c(O)c1-3,-8.0%,u,u,3.66µM*,u
Cc1ccc(C)c(N2CCN(S(=O)(=O)c3cc(Br)cc4c3N(C(=O)C3CC3)CC4)CC2)c1,x,i,i,x,x
CN(C(=O)C1Cc2c(-c3ccc(Cl)cc3)ccnc2O1)c1ccccc1 (stereo not given),x,i,i,x,x
COc1ccc(N(Cc2ccccc2)S(=O)(=O)c2cc(C(=O)O)ccc2Cl)cc1,-4.3%,i,i,-3.3%,18.4µM*
CC1(C)CC(=O)C=C(c2ccc(COC(=O)Cc3ccccc3)cc2)C1=O,x,i,i,x,x
COc1ccc(C2CC(=O)Oc3cc(C)c(Cl)c(C)c32)cc1 (stereo not given),u,i,i,-0.7%,18.4µM*
Nc1c(Br)cc(C=O)cc1Br,x,i,i,x,x
NC(=Nc1ccccc1)N(c1ccccc1)c1ccccc1,x,i,i,u,11.6µM*
COc1ccc(S(=O)(=O)NC(=O)C2(C)CCN2C(=O)C2CCCCC2)cc1OC (stereo not given),x,i,i,x,x
BrC(=C\c1ccccc1)/C=N/N1CCN(c2ccccn2)CC1,u,u,i,u,20.6µM*
O=C(Nc1cccc(S(=O)(=O)N2CCCC2)c1)[C@H]1C[C@H](O)[C@@H](CO)O1,x,i,i,x,x
COc1ccccc1N1CCN(CC(=O)c2c(C)[nH]c3ccccc23)CC1,-18.2%,i,u,-0.3%,u
